# GPR151 activ: activators of human GPR151, primary screen, cell-based, PathHunter beta-arrestin, luminescence; G-protein coupled receptor 151 (Homo sapiens), Q8TDV0; PathHunter beta-arrestin GPR151 cells; 650,000 tested, 1% active; activation, % at 11.2 µM; AID 1508602, 2020; in the data active = activation above about 4.9%;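 also: 0% = median of compound wells and 100% = cells with positive control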
# MITF primary: MITF inhibitors, primary screen, biochemical, AlphaScreen, human; Microphthalmia-associated transcription factor (Homo sapiens), O75030; AlphaScreen MITF homodimerization, bead proximity signal; inhibition, % at 2.6 µM; 650,000 tested, 0.91% active; AID 1259374, 2018; in the data active = inhibition above about 50%;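 also: 0% = vehicle wells with protein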
# Target sequence (O75030 whole entry, looked up): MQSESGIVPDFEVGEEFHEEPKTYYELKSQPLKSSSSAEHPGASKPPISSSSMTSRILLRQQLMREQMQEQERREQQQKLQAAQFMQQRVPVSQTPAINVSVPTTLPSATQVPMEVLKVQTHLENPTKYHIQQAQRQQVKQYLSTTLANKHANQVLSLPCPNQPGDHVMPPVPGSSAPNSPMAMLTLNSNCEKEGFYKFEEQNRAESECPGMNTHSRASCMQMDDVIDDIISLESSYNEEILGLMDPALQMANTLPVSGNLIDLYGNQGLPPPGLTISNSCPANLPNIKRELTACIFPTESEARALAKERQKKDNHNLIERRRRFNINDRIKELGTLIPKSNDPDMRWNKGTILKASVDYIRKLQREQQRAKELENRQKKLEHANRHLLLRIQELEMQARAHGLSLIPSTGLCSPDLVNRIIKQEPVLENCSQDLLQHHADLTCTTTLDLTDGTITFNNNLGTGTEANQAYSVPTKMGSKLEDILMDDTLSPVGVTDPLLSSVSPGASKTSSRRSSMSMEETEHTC
# FBW7 act: FBW7 E3 ligase activators, primary screen, biochemical, AlphaScreen, human. normalized activity (activation), % at 26.1 µM. F-box/WD repeat-containing protein 7 (Homo sapiens), Q969H0. AlphaScreen FBW7–phospho-cyclin E peptide binding, activator screen. 650,000 tested, 0.13% active; in the data active = normalized activity above about 1.9%;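 also: purified mutant Fbw7 with reduced substrate affinity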
# TEAD-YAP block: TEAD-YAP interaction inhibition, primary screen, TEAD-YAP interaction inhibitor project, luminescence, HEK-TIYL cells; inhibition, % at 9.12 µM; TEAD-Gal4/YAP UAS-luciferase luminescence; 640,000 tested, 1.4% active; AID 1259422, 2018; in the data active = inhibition above about 32%;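 also: 0% = median of test compound wells and 100% = reference inhibitor wells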
# Starred values were filed as active, the others as inactive. Rows were chosen to be rich in hits. Some 3.4% of all compounds tested hit in one or more screens of this group.
SMILES,GPR151 activ,MITF primary,FBW7 act,TEAD-YAP block
CCOc1ccc(/C=C2\C(=O)NC(=S)N(CC)C2=O)c2ccccc12,-1.8,13.6,-0.3,8.5
CCOc1ccc(NC(=S)c2ccccn2)cc1,-7.9,24.3,-0.6,74.8*
O=C(Cc1ccc(F)cc1)Nc1ccc(Nc2cc(-n3ccnc3)ncn2)cc1,-2.0,9.7,0.2,13.1
Clc1cccc(-c2cnn3c(NCc4ccco4)ccnc23)c1,-2.0,11.3,2.0*,18.0
Cc1ccc2occ(CN3CCN(c4ccccc4)CC3)c(=O)c2c1,3.3,23.4,-0.1,-3.4
COc1cc(CNc2ccc(-c3cccc(C(C)=O)c3)cn2)cc(OC)c1OC,2.0,12.8,-0.1,34.1*
Cc1cccc(OCC(O)CN2CCN(S(=O)(=O)c3cccc([N+](=O)[O-])c3)CC2)c1 (stereo unspecified),0.0,43.6,0.5,-0.4
COc1cc(NC(=O)Cc2cn(-c3ccc(Nc4ccccc4)nn3)c3ccccc23)cc(OC)c1OC,4.1,12.5,-0.1,-11.2
CCOC(=O)C1=C(C)NC(SCC(N)=O)=C(C#N)C1c1cccs1 (stereo unspecified),0.0,4.6,-0.1,5.2
COc1ccc(C2(CC(=O)N3CCCC(O)C3)CC(=O)N(CCC(C)C)C2=O)cc1 (stereo unspecified),-0.7,3.1,-0.1,5.0
Cc1cc(C(=O)CSc2nnc(N)s2)c(C)n1Cc1ccco1,-0.8,6.8,-0.1,36.6*
CCOc1ccc(-c2cn[nH]c2N)cc1,-0.9,14.8,-0.2,47.8*
COc1cccc(Cn2c(NCc3ccco3)nc3c2c(=O)n(C)c(=O)n3C)c1,1.3,7.8,-0.1,39.6*
O=C(CNc1ccc(F)cc1)N/N=C/c1ccc(Cl)cc1,0.1,-3.1,0.0,-1.5
Cc1ccc(C(=O)Nc2ccc(NC(=O)C(F)(F)F)cc2)cc1,-0.9,14.0,0.2,55.6*
CCC(C)c1ccccc1OCC(=O)Nc1cccc(-c2nnc(-c3ccco3)o2)c1 (stereo unspecified),-0.6,11.4,0.3,2.0
COc1ccc(C(=O)C[n+]2cccc(Br)c2)cc1,0.2,-5.8,-0.1,-5.5
CSc1ccccc1C(=O)Nc1sc2c(c1C#N)CCN(C(C)=O)C2,-2.2,-8.0,0.0,45.9*
COc1ccc(/C=C2/c3ccccc3-c3nc4ccccc4cc32)cc1OC,1.5,8.2,0.1,-10.8
O=C(Nc1ccc(Cl)c(Cl)c1)c1ccc(F)c(S(=O)(=O)N2CCCc3ccccc32)c1,-0.6,-7.8,0.0,48.6*
Cc1ccc(S(=O)(=O)N2CCc3ccccc32)cc1[N+](=O)[O-],1.7,12.9,-0.8,56.1*
CN(C)c1ncc(/C=C2/C(=O)NC(=O)N(Cc3ccco3)C2=O)cn1,0.5,79.2*,-0.5,-6.9
COc1ccc(CCNc2nc(-c3ccccc3)ncc2C)cc1,-1.6,-4.0,-0.1,42.2*
COc1ccc(C(=O)Nc2cccc(C)c2)cc1,-9.4,-3.6,0.0,66.3*
COc1ccccc1C(=O)N/N=C(\N)c1cc2ccccc2oc1=O,-1.1,7.0,-0.1,-4.8
SMILES,GPR151 activ,MITF primary,FBW7 act,TEAD-YAP block
COc1ccccc1NC(=O)c1c(NC(=O)CCC(=O)O)sc2c1CCC(C(C)(C)C)C2 (stereo unspecified),1.5,-10.5,-0.2,-4.1
CCOc1cc(C2Nc3ccc(C(=O)c4ccccc4)cc3NC3=C2C(=O)CCC3)ccc1O (stereo unspecified),0.9,3.1,-0.2,64.4*
OCCN1CCN(Cc2ccc(OCc3ccccc3)cc2)CC1,1.2,27.7,-0.1,9.8
COc1ccc2cc(C(=O)CBr)ccc2c1,4.8,15.9,0.1,2.0
CCOc1ccc(S(=O)(=O)Nc2ccc(OC)c(OC)c2)cc1,0.2,23.1,0.8,57.1*
O=C(Nc1ccc2oc(-c3ccc(-c4ccccc4)cc3)nc2c1)c1ccco1,-0.9,2.7,2.5*,-3.0
O=C(CCc1nnc(Cc2c[nH]c3ccccc23)o1)NCCn1ccc2ccccc21,-0.1,11.7,2.3*,-0.1
CCOC(=O)c1c(C)oc2c1cc(NS(=O)(=O)c1ccc(OC)cc1)c1ccccc12,-0.1,9.6,0.0,51.2*
Cc1onc(-c2ccccc2)c1C1=N/C(=C\c2cccc(Br)c2)C(=O)O1,-0.5,8.8,2.2*,1.1
O=C(COc1ccc(Cl)cc1Br)NCC1CCCO1 (stereo unspecified),-0.6,-1.1,-0.1,-44.8
CC[C@H](C)[C@H](NC(N)=O)C(=O)Nc1cccc(F)c1,-0.3,1.9,-0.1,1.9
CC(=O)N1CCc2c(sc(NC(=O)/C=C/c3ccccc3Cl)c2C#N)C1,0.9,-3.1,0.0,49.5*
COc1ccc(N2C(=O)CC(NCCc3ccc(OC)c(OC)c3)C2=O)cc1Cl (stereo unspecified),0.6,12.1,-0.1,6.7
CCc1ccc(-n2c(=S)sc3c(=O)n(-c4ccc(F)cc4)c(SCC(=O)Nc4cc(C)on4)nc32)cc1,0.3,2.4,0.8,-2.8
CCOC(=O)Nc1c(C)cc(C)cc1[N+](=O)[O-],-0.1,8.0,0.2,50.0*
N#Cc1cc2c(nc1SCC(=O)OCc1ccccc1)CCCCCC2,-0.2,4.3,0.1,-3.7
OCCNc1nc(-c2ccc(N3CCOCC3)nc2)nc2c1ncn2-c1ccsc1,0.1,-2.1,0.1,33.6*
Cc1cc(C(=O)COc2ncnc3cc([N+](=O)[O-])ccc23)c(C)n1Cc1ccco1,-0.7,17.6,-0.4,-18.6
CC(=O)c1ccc2c(c1)C1C=CCC1C(C(=O)O)N2 (stereo unspecified),-1.9,79.0*,-0.3,5.3
CCOC(=O)C1(Cc2ccccc2C)CCCN(Cc2ccn[nH]2)C1 (stereo unspecified),-2.5,9.3,-0.1,-0.7
COc1ccc(OC)c(S(=O)(=O)c2cc(OC)ccc2OC)c1,0.1,4.8,0.2,-1.1
CCOC(=O)C1CCN(c2c(NCc3ccc(Cl)cc3)c(=O)c2=O)CC1,-0.6,0.7,-0.1,66.6*
COc1ccc(-c2nsc3c(N4CCC(C(N)=O)CC4)ncnc23)cc1,-1.4,2.3,0.2,39.0*
O=C(Nc1nc2ccccc2[nH]1)c1ccc(Cl)cc1Cl,-11.2,-10.1,-0.2,83.9*
N#Cc1cnc(SCc2cc(=O)n3ccccc3n2)nc1N,-0.1,3.2,16.4*,-8.8
SMILES,GPR151 activ,MITF primary,FBW7 act,TEAD-YAP block
Cc1ccc(-c2csc(NC(=O)c3ccc(S(=O)(=O)N4CCc5ccccc5C4)cc3)n2)o1,1.6,-10.3,0.1,44.5*
COc1ccc(CCNC(=O)CCC2(Cc3ccc(OC)cc3)CCC(=O)N2)cc1 (stereo unspecified),-0.3,-13.9,0.1,7.1
CCOC(=O)/C=C/c1ccco1,0.1,14.3,0.0,-3.3
Cc1ccc(OCC(=O)Oc2cccc(NC(=O)c3ccccc3Cl)c2)cc1C,0.1,3.1,0.0,61.0*
C=CCn1c(SC)nc(O)c(CC)c1=O,-0.5,8.9,1.9*,1.5
CCOC(=O)c1cnc2ccc(OC)cc2c1Nc1cccc(C(F)(F)F)c1,0.7,2.9,-0.2,7.5
Cc1nn(C)c(C)c1-c1nc(NC2CCN(Cc3ccccc3)CC2)c2ncn(C(C)C)c2n1,-0.4,-1.6,0.0,72.0*
